Laboratory results from PubChem BioAssay (EPA / NIEHS).
Calls of active or inactive are those of the source. Rule for the calls: active = hit-call score of the fitted dose curve at least 0.9, where 1 is the maximum; inactive = score below 0.9.

Tests used:
Settings in all cases: mRNA level, 48 h; actives raise or lower the signal
[1] = read-out: Heat shock 70 kDa protein 1 (HSPA1A), gene 3303; assay: LTEA_HepaRG_HSPA1A: Life Technologies and Expression Analysis (LTEA) Assay for Heat shock 70 kDa protein 1 (HSPA1A) using HepaRG (AID 2283502)
In short: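 HSPA1A expression measured by qRT-PCR with ACTB/GAPDH/POLR2A normalization; curves fitted in both directions relative to DMSO vehicle. Exposure: 48 h in HepaRG cells, duplicate 8-point half-log series from 100 uM, 0.5% DMSO, serum-free induction medium.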

[2] = read-out: 3-Hydroxy-3-Methylglutaryl-CoA Synthase 2 (HMGCS2), HMGCS2 (gene 3158); assay: LTEA_HepaRG_HMGCS2: Life Technologies and Expression Analysis (LTEA) Assay for 3-Hydroxy-3-Methylglutaryl-CoA Synthase 2 (HMGCS2) using HepaRG (AID 2283504)
In short: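 This steatosis marker was read as HMGCS2 mRNA change in HepaRG cells treated 48 h with up to 100 uM chemical. Normalisation used housekeeping genes; activity in either direction was fitted relative to 0.5% DMSO vehicle.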

HGF (gene 3082) = assay: LTEA_HepaRG_HGF: Life Technologies and Expression Analysis (LTEA) Assay for Hepatocyte Growth Facto (HGF) using HepaRG (AID 2283505)
In short: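 Using HepaRG monolayers kept in 0.5% DMSO, chemicals were tested in duplicate over eight half-log concentrations from 100 uM for 48 h. Endpoint: HGF mRNA change relative to DMSO, normalized to ACTB/GAPDH/POLR2A.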

[3] = read-out: Insulin Like Growth Factor 1 (IGF1), IGF1 (gene 3479); assay: LTEA_HepaRG_IGF1: Life Technologies and Expression Analysis (LTEA) Assay for Insulin Like Growth Factor 1 (IGF1) using HepaRG (AID 2283506)
In short: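 Expression measured by TaqMan qRT-PCR on a Fluidigm array, with three housekeeping genes for normalisation, after 48 h treatment of HepaRG cells. Top concentration 100 uM with half-log steps, 0.5% DMSO vehicle, bidirectional fit.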

[4] = read-out: Intercellular Adhesion Molecule 1 (ICAM1), ICAM1 (gene 3383); assay: LTEA_HepaRG_ICAM1: Life Technologies and Expression Analysis (LTEA) Assay for Intercellular Adhesion Molecule 1 (ICAM1) using HepaRG (AID 2283507)
In short: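 Using the human liver line HepaRG, compounds are tested in duplicate over 48 h at concentrations up to 100 uM. Expression is determined by TaqMan qRT-PCR, normalized to endogenous controls, and analysed relative to 0.5% DMSO vehicle.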

[5] = read-out: Insulin-like growth factor-binding protein 1 (IGFBP1), IGFBP1 (gene 3484); assay: LTEA_HepaRG_IGFBP1: Life Technologies and Expression Analysis (LTEA) Assay for Insulin-like growth factor-binding protein 1 (IGFBP1) using HepaRG (AID 2283508)
In short: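 HepaRG, 48 h, 8 conc. (max 100 uM, half-log), duplicates, 0.5% DMSO. Readout: TaqMan qRT-PCR, ACTB/GAPDH/POLR2A normalisation. Fit: bidirectional vs DMSO.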

[6] = read-out: Interleukin 6 (IL6), IL6 (gene 3569); assay: LTEA_HepaRG_IL6: Life Technologies and Expression Analysis (LTEA) Assay for Interleukin 6 (IL6) using HepaRG (AID 2283509)
In short: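 Transcript levels, normalized to three housekeeping genes, were quantified by qRT-PCR after 48 h chemical treatment of HepaRG cells. Eight-point half-log series from 100 uM in 0.5% DMSO, duplicates. Fitted both directions against DMSO baseline.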

[7] = read-out: Interleukin 6 Receptor (IL6R), IL6R (gene 3570); assay: LTEA_HepaRG_IL6R: Life Technologies and Expression Analysis (LTEA) Assay for Interleukin 6 Receptor (IL6R) using HepaRG (AID 2283510)
In short: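 IL6R transcript level by qRT-PCR after 48 h chemical exposure (8-point, half-log, max 100 uM, 0.5% DMSO vehicle) of HepaRG cells in serum-free induction medium. Normalized to three housekeeping genes; curves fitted in both directions relative to DMSO.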

[8] = read-out: Potassium channel subfamily K member 1 (KCNK1), KCNK1 (gene 3775); assay: LTEA_HepaRG_KCNK1: Life Technologies and Expression Analysis (LTEA) Assay for Potassium channel subfamily K member 1 (KCNK1) using HepaRG (AID 2283511)
In short: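 KCNK1 transcript measured by TaqMan qRT-PCR against three housekeeping genes, after HepaRG cells were treated 48 h with eight half-log concentrations (top 100 uM, 0.5% DMSO). Curves fitted bidirectionally relative to vehicle.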

[9] = read-out: Lipase C (LIPC), LIPC (gene 3990); assay: LTEA_HepaRG_LIPC: Life Technologies and Expression Analysis (LTEA) Assay for Lipase C (LIPC) using HepaRG (AID 2283514)
In short: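 LIPC expression was quantified by qRT-PCR against three housekeeping genes (ACTB, GAPDH, POLR2A). Differentiated human HepaRG cells received eight half-log doses (top 100 uM, 0.5% DMSO) in duplicate for 48 h; fitting bidirectional relative to DMSO.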

[10] = read-out: Lipoprotein lipase (LPL), LPL (gene 4023); assay: LTEA_HepaRG_LPL: Life Technologies and Expression Analysis (LTEA) Assay for Lipoprotein lipase (LPL) using HepaRG (AID 2283515)
In short: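 LPL transcript levels quantified by TaqMan qRT-PCR against three housekeeping genes after 48 h chemical treatment of HepaRG cells. Eight-point half-log series from 100 uM in 0.5% DMSO, tested in duplicate; bidirectional fitting versus vehicle.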

[11] = read-out: matrix metalloproteinase-10 (MMP10), MMP10 (gene 4319); assay: LTEA_HepaRG_MMP10: Life Technologies and Expression Analysis (LTEA) Assay for matrix metalloproteinase-10 (MMP10) using HepaRG (AID 2283517)
In short: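 Expression measured by TaqMan qRT-PCR with ACTB/GAPDH/POLR2A normalisation after 48 h chemical exposure of HepaRG cells. Eight half-log concentrations, top 100 uM, 0.5% DMSO vehicle, duplicates; gain or loss fitted against vehicle.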

MYC, MYC (gene 4609) = assay: LTEA_HepaRG_MYC: Life Technologies and Expression Analysis (LTEA) Assay for MYC using HepaRG (AID 2283518)
In short: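 Expression changes were scored by TaqMan qRT-PCR with ACTB, GAPDH and POLR2A normalization. Cultures in serum-free induction medium received duplicate 8-point concentration series, highest 100 uM, for 48 h; DMSO (0.5%) served as baseline.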

[12] = read-out: matrix metalloproteinase-3 (MMP3), MMP3 (gene 4314); assay: LTEA_HepaRG_MMP3: Life Technologies and Expression Analysis (LTEA) Assay for matrix metalloproteinase-3 (MMP3) using HepaRG (AID 2283519)
In short: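 Fluidigm-based TaqMan qRT-PCR, normalized to ACTB, GAPDH and POLR2A and fitted bidirectionally versus 0.5% DMSO, measured transcript levels. Treatment: duplicate 48 h exposures of HepaRG cells, ~100,000/well, to eight half-log concentrations topping at 100 uM.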

[13] = read-out: Paternally Expressed 10 (PEG10), PEG10 (gene 23089); assay: LTEA_HepaRG_PEG10: Life Technologies and Expression Analysis (LTEA) Assay for Paternally Expressed 10 (PEG10) using HepaRG (AID 2283520)
In short: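 PEG10 transcript measured by Fluidigm qRT-PCR, normalized to three housekeeping genes, in HepaRG cells treated 48 h (highest 100 uM, half-log steps, 0.5% DMSO vehicle). Cells plated 48 h before switching to serum-free induction medium.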

[14] = read-out: Nuclear factor NF-kappa-B p105 subunit (Homo sapiens) (UniProt P19838); assay: LTEA_HepaRG_NFKB1: Life Technologies and Expression Analysis (LTEA) Assay for Nuclear Factor Kappa B Subunit 1 (NFKB1) using HepaRG (AID 2283521);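 note: TaqMan qRT-PCR transcript normalised to ACTB GAPDH and POLR2A housekeeping genes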
In short: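 Differentiated human HepaRG cells were exposed for 48 h in serum-free induction medium to eight concentrations (top 100 uM, half-log steps, 0.5% DMSO), in duplicate. NFKB1 mRNA was measured by TaqMan qRT-PCR, normalized to ACTB/GAPDH/POLR2A, and fitted bidirectionally against DMSO.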

[15] = read-out: Hypoxia-inducible factor 1-alpha (Homo sapiens) (UniProt Q16665); assay: LTEA_HepaRG_HIF1A: Life Technologies and Expression Analysis (LTEA) Assay for Hypoxia-inducible factor 1 (HIF1A) Trancription factor using HepaRG (AID 2283503)
In short: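 HIF1A transcript level read by qRT-PCR (ACTB, GAPDH, POLR2A normalization) after 48 h chemical exposure of HepaRG cultures. Eight half-log concentrations, top 100 uM, 0.5% DMSO vehicle, duplicates; bidirectional curve fit against DMSO baseline.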

[16] = read-out: Keratin 19 (KRT19), KRT19 (gene 3880); assay: LTEA_HepaRG_KRT19: Life Technologies and Expression Analysis (LTEA) Assay for Keratin 19 (KRT19) using HepaRG (AID 2283512)
In short: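 Readout is qRT-PCR of KRT19 mRNA, normalized to ACTB, GAPDH and POLR2A, from HepaRG cells treated 48 h with eight-point half-log dilutions topping at 100 uM. Activity in either direction is scored relative to 0.5% DMSO vehicle.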

[17] = read-out: JUN Transcription Factor, JUN (gene 3725); assay: LTEA_HepaRG_JUN: Life Technologies and Expression Analysis (LTEA) Assay for JUN Transcription Factor using HepaRG (AID 2283513)
In short: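 mRNA measured by TaqMan qRT-PCR after 48 h chemical exposure of HepaRG cultures; normalization to three housekeeping genes. Duplicate eight-point half-log curves from 100 uM in 0.5% DMSO; gain or loss fitted against DMSO baseline.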

[18] = read-out: MicroRNA 122 (MIR122), gene 406906; assay: LTEA_HepaRG_MIR122: Life Technologies and Expression Analysis (LTEA) Assay for MicroRNA 122 (MIR122) using HepaRG (AID 2283516); note: the transcript read is the microRNA miR-122
In short: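 Expression measured by microfluidic qRT-PCR with three housekeeping genes for normalisation, after 48 h treatment of HepaRG cultures. Eight concentrations (top 100 uM, half-log steps, 0.5% DMSO vehicle) in duplicate; gain or loss fitted relative to vehicle.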

Measured: AC50

Nuclear factor NF-kappa-B p105 subunit (Homo sapiens), sequence (P19838 whole entry, looked up): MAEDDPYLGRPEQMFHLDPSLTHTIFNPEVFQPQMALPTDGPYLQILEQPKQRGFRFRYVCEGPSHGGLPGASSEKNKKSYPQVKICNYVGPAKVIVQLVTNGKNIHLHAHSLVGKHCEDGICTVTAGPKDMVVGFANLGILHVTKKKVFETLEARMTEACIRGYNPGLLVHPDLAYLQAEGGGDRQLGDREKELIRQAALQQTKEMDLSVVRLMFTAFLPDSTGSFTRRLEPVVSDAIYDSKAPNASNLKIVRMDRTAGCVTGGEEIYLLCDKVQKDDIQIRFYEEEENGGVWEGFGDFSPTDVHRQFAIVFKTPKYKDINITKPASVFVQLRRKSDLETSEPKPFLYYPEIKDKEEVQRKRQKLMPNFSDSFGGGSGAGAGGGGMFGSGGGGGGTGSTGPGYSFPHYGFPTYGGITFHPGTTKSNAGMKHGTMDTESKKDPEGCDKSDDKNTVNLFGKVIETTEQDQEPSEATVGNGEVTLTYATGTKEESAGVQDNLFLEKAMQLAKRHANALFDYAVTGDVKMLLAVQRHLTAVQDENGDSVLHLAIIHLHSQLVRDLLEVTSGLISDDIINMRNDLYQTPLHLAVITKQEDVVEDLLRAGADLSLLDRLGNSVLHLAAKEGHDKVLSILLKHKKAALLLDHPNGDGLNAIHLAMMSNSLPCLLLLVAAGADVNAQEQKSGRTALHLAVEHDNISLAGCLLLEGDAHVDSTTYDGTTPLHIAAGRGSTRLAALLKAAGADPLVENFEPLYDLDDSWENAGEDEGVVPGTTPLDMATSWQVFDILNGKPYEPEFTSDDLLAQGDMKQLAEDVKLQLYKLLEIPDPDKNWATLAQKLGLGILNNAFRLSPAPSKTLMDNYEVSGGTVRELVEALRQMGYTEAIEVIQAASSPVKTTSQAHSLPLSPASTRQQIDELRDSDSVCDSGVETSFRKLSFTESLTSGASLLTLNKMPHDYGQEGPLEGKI
Hypoxia-inducible factor 1-alpha (Homo sapiens), sequence (Q16665 whole entry, looked up): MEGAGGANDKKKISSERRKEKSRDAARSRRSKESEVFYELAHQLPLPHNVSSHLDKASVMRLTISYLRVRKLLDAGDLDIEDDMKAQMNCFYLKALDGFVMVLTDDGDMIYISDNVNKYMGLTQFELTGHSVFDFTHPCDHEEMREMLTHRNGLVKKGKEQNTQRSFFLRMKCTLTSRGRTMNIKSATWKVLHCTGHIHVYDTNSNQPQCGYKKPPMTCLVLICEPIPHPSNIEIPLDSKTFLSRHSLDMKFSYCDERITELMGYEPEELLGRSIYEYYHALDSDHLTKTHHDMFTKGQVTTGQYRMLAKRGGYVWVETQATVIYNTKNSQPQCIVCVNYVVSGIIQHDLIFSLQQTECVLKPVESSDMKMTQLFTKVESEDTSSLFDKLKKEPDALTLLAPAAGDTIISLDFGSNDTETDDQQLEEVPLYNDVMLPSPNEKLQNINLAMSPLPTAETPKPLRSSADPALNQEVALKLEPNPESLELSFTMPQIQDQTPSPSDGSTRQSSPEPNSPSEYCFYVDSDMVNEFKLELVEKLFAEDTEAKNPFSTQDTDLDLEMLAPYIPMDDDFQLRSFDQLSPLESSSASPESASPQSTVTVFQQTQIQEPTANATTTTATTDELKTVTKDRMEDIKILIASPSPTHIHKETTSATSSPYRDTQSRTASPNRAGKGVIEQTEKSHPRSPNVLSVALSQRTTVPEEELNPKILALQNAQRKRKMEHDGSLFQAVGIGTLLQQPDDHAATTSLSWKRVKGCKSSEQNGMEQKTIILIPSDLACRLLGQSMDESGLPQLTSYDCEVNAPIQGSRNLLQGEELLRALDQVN

CCCSC(=O)N(CCC)CCC
not listed: [15] | [16] | [17] | [18]
inactive: all other assays above

Oc1ccccc1Cl
not listed: [1]
inactive: all other assays above

O=P(OCCCl)(OCCCl)OCCCl
active: [1] 9.92 µM | [12] 67.3 µM
not listed: [14] | [15] | [16]
inactive: all other assays above

C=CCc1ccc2c(c1)OCO2
not listed: [1] | [17] | [18]
inactive: all other assays above

CO[C@@H]1[C@H](OC(=O)NC(=O)CCl)CC[C@]2(CO2)[C@H]1[C@@]1(C)O[C@@H]1CC=C(C)C
active: [3] 3.17 µM
not listed: [15] | [16]
inactive: all other assays above

O=[N+]([O-])C(Br)(CO)CO
not listed: [15] | [16] | [17] | [18]
inactive: all other assays above
